# From PubChem BioAssay (EPA / NIEHS)
# Calls of active or inactive are those of the source. Rule for the calls: active = hit-call score of the fitted dose curve at least 0.9, where 1 is the maximum; inactive = score below 0.9.
# Columns and labels:
# Conditions in all cases: mRNA level, 48 h; actives raise or lower the signal
# [1] = read-out: Cytochrome P450 (CYP24A1), CYP24A1 (gene 1591); experiment: LTEA_HepaRG_CYP24A1: Life Technologies and Expression Analysis (LTEA) Assay for Cytochrome P450 (CYP24A1) using HepaRG (AID 2283478)
# In short: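 mRNA of CYP24A1 quantified by TaqMan qRT-PCR (ACTB/GAPDH/POLR2A normalization) after 48 h chemical exposure of HepaRG cells, top concentration 100 uM, half-log steps, 0.5% DMSO vehicle, duplicates. Curves fitted bidirectionally against DMSO baseline.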
# [2] = read-out: Cytochrome P450 (CYP1A2), CYP1A2 (gene 1544); experiment: LTEA_HepaRG_CYP1A2: Life Technologies and Expression Analysis (LTEA) Assay for Cytochrome P450 (CYP1A2) using HepaRG (AID 2283479)
# In short: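 CYP1A2 transcript measured by TaqMan qRT-PCR against three housekeeping genes after 48-hour chemical exposure of HepaRG cells. Eight-point half-log series topping at 100 uM in 0.5% DMSO, duplicates; gain or loss fitted relative to vehicle.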
# [3] = read-out: cysteine-aspartic acid protease (CASP8), CASP8 (gene 841); experiment: LTEA_HepaRG_CASP8: Life Technologies and Expression Analysis (LTEA) Assay for cysteine-aspartic acid protease (CASP8) using HepaRG (AID 2283480)
# In short: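 CASP8 transcript measured by TaqMan qRT-PCR with ACTB/GAPDH/POLR2A normalization, after 48 h chemical exposure of HepaRG cells in serum-free induction medium. Eight concentrations, top 100 uM, half-log steps, 0.5% DMSO vehicle; fits in both directions versus DMSO.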
# [4] = read-out: Cytochrome P450 (CYP2B6), CYP2B6 (gene 1555); experiment: LTEA_HepaRG_CYP2B6: Life Technologies and Expression Analysis (LTEA) Assay for Cytochrome P450 (CYP2B6) using HepaRG (AID 2283481)
# In short: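 CYP2B6 transcript level quantified by qRT-PCR against three housekeeping genes, fitted bidirectionally relative to DMSO. HepaRG cultures received chemicals for 48 h, 8-point half-log series from 100 uM in 0.5% DMSO, duplicate wells, serum-free induction medium.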
# [5] = read-out: Cytochrome P450 2C19 (Homo sapiens) (UniProt P33261); experiment: LTEA_HepaRG_CYP2C19: Life Technologies and Expression Analysis (LTEA) Assay for CYP2C19 using HepaRG (AID 2283482)
# In short: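 CYP2C19 transcript levels by qRT-PCR, normalized to three housekeeping genes, in HepaRG cells after 48 h chemical exposure. Eight-point half-log series topping at 100 uM, 0.5% DMSO vehicle. Increases and decreases both fitted against DMSO.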
# CYP2C8 (gene 1558) = experiment: LTEA_HepaRG_CYP2C8: Life Technologies and Expression Analysis (LTEA) Assay for CYP2C8 using HepaRG (AID 2283483)
# In short: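 CYP2C8 expression measured by TaqMan qRT-PCR and normalized to three housekeeping genes. HepaRG cultures were treated for 48 h with an eight-point half-log series topping at 100 uM, vehicle 0.5% DMSO, duplicates; fitted both directions against DMSO.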
# CYP2C9 (gene 1559) = experiment: LTEA_HepaRG_CYP2C9: Life Technologies and Expression Analysis (LTEA) Assay for CYP2C9 using HepaRG (AID 2283484)
# In short: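 CYP2C9 transcript level, quantified by TaqMan qRT-PCR against three housekeeping genes, was fitted bidirectionally relative to 0.5% DMSO. HepaRG cultures were treated 48 h, in duplicate, at eight half-log concentrations topping at 100 uM.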
# CYP2E1 (gene 1571) = experiment: LTEA_HepaRG_CYP2E1: Life Technologies and Expression Analysis (LTEA) Assay for CYP2E1 using HepaRG (AID 2283485)
# In short: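 CYP2E1 transcript measured by Fluidigm qRT-PCR against three housekeeping genes in human HepaRG cells treated 48 h (top 100 uM, half-log steps, 0.5% DMSO vehicle). Gain or loss fitted relative to DMSO baseline.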
# CYP4A11 (gene 1579) = experiment: LTEA_HepaRG_CYP4A11: Life Technologies and Expression Analysis (LTEA) Assay for CYP4A11 using HepaRG (AID 2283486)
# In short: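 Readout is CYP4A11 transcript level by qRT-PCR, normalized to three housekeeping genes and fitted bidirectionally against 0.5% DMSO. Human HepaRG cells were treated 48 h, in duplicate, with an 8-point half-log series topping at 100 uM.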
# [6] = read-out: Cytochrome P450 3A4 (Homo sapiens) (UniProt P08684); experiment: LTEA_HepaRG_CYP3A4: Life Technologies and Expression Analysis (LTEA) Assay for CYP3A4 using HepaRG (AID 2283487)
# In short: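 Differentiated HepaRG cells in serum-free induction medium exposed in duplicate for 48 h to 8 half-log concentrations up to 100 uM in 0.5% DMSO. CYP3A4 mRNA measured by qRT-PCR normalized to ACTB, GAPDH and POLR2A; bidirectional fit versus DMSO.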
# [7] = read-out: Pro-epidermal growth factor (Homo sapiens) (UniProt P01133); experiment: LTEA_HepaRG_EGF: Life Technologies and Expression Analysis (LTEA) Assay for Epidermal growth factor (EGF) using HepaRG (AID 2283489)
# In short: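 EGF transcript measured by Fluidigm TaqMan qRT-PCR with three housekeeping genes for normalization, 48 h after dosing HepaRG cultures in duplicate (top 100 uM, half-log steps, 0.5% DMSO vehicle). Gain or loss relative to DMSO fitted.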
# [8] = read-out: Early growth response protein 1 (EGR1) transcription factor, EGR1 (gene 1958); experiment: LTEA_HepaRG_EGR1: Life Technologies and Expression Analysis (LTEA) Assay for Early growth response protein 1 (EGR1) transcription factor using HepaRG (AID 2283490)
# In short: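 EGR1 transcript levels quantified by qRT-PCR (Fluidigm arrays) against three housekeeping genes after 48 h chemical exposure of HepaRG cells. Eight-point half-log series topping at 100 uM, 0.5% DMSO vehicle, analyzed for gain or loss.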
# [9] = read-out: Ezrin (EZR), EZR (gene 7430); experiment: LTEA_HepaRG_EZR: Life Technologies and Expression Analysis (LTEA) Assay for Ezrin (EZR) using HepaRG (AID 2283491)
# In short: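 Differentiated human HepaRG cells, 48 h after plating, were exposed in serum-free induction medium for 48 hours to eight half-log concentrations up to 100 uM in 0.5% DMSO. EZR mRNA was measured by TaqMan qRT-PCR, normalized to ACTB, GAPDH and POLR2A, and fitted bidirectionally against DMSO.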
# [10] = read-out: Cytochrome P450 3A7 (Homo sapiens) (UniProt P24462); experiment: LTEA_HepaRG_CYP3A7: Life Technologies and Expression Analysis (LTEA) Assay for CYP3A7 using HepaRG (AID 2283492)
# In short: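 CYP3A7 transcript measured by qRT-PCR (ACTB, GAPDH, POLR2A normalization) after 48 h chemical exposure of HepaRG cells in duplicate. Eight half-log concentrations, maximum 100 uM, 0.5% DMSO vehicle; bidirectional curve fitting against DMSO baseline.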
# CYP3A5 (gene 1577) = experiment: LTEA_HepaRG_CYP3A5: Life Technologies and Expression Analysis (LTEA) Assay for CYP3A5 using HepaRG (AID 2283493)
# In short: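 mRNA levels were quantified by qRT-PCR on Fluidigm arrays and normalized to three housekeeping genes. Differentiated HepaRG cells received 48 h exposure (top 100 uM, half-log steps, 0.5% DMSO vehicle, duplicate); bidirectional fitting versus DMSO.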
# [11] = read-out: Fatty Acid-Binding Protein 1 (FABP1), FABP1 (gene 2168); experiment: LTEA_HepaRG_FABP1: Life Technologies and Expression Analysis (LTEA) Assay for Fatty Acid-Binding Protein 1 (FABP1) using HepaRG (AID 2283494)
# In short: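 FABP1 expression by TaqMan qRT-PCR, normalised to three housekeeping genes, in HepaRG cells after 48 h chemical treatment. Eight-point half-log series topping at 100 uM in 0.5% DMSO, duplicates; gain or loss fitted relative to vehicle.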
# [12] = read-out: Cytochrome P450 4A22 (Homo sapiens) (UniProt Q5TCH4); experiment: LTEA_HepaRG_CYP4A22: Life Technologies and Expression Analysis (LTEA) Assay for Cytochrome P450 4A22 (CYP4A22) using HepaRG (AID 2283495)
# In short: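 Gene expression measured by qRT-PCR against three housekeeping genes (ACTB, GAPDH, POLR2A), with gain or loss fitted relative to 0.5% DMSO vehicle. HepaRG cultures received 48 h chemical treatment, top concentration 100 uM, half-log steps, duplicate wells.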
# [13] = read-out: Cytochrome P450 7A1 (Homo sapiens) (UniProt P22680); experiment: LTEA_HepaRG_CYP7A1: Life Technologies and Expression Analysis (LTEA) Assay for Cytochrome P450 7A1 (CYP7A1) using HepaRG (AID 2283496)
# In short: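 HepaRG, 48 h exposure, 8-pt half-log series from 100 uM, 0.5% DMSO vehicle, duplicates. Readout: TaqMan qRT-PCR mRNA vs three housekeeping genes; bidirectional curve fit against DMSO baseline.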
# [14] = read-out: Glutathione S-Transferase (GSTA2), GSTA2 (gene 2939); experiment: LTEA_HepaRG_GSTA2: Life Technologies and Expression Analysis (LTEA) Assay for Glutathione S-Transferase (GSTA2) using HepaRG (AID 2283497)
# In short: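 GSTA2 transcript levels came from Fluidigm TaqMan qRT-PCR normalized to three housekeeping genes, fitted in both directions against DMSO. HepaRG cultures received chemicals for 48 h in serum-free induction medium (0.5% DMSO), 8 half-log concentrations up to 100 uM, duplicate.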
# [15] = read-out: DNA damage-inducible transcript 3 (DDIT3), DDIT3 (gene 1649); experiment: LTEA_HepaRG_DDIT3: Life Technologies and Expression Analysis (LTEA) Assay for DNA damage-inducible transcript 3 (DDIT3) using HepaRG (AID 2283488)
# In short: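 DDIT3 transcript was quantified by qRT-PCR with ACTB/GAPDH/POLR2A normalization after 48 h chemical treatment of differentiated HepaRG cells in 0.5% DMSO. Dosing was eight-point, half-log, top 100 uM, duplicate wells. Curves fitted bidirectionally versus DMSO.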
# Chain of Cytochrome P450 2C19 (Homo sapiens) (P33261 whole entry, looked up): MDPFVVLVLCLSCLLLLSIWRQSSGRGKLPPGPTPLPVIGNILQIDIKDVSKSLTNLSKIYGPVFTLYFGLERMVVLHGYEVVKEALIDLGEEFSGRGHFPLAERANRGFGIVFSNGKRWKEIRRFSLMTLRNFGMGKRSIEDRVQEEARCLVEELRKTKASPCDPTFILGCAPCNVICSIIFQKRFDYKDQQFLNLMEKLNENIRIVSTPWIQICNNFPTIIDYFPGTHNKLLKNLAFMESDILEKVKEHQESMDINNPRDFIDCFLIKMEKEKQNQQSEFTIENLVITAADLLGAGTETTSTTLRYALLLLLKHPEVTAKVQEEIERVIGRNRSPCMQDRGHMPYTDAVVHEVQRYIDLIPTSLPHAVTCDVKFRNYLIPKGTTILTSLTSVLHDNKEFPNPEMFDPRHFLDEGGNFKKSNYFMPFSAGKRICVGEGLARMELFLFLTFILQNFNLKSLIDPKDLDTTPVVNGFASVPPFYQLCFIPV
# Chain of Cytochrome P450 3A7 (Homo sapiens) (P24462 whole entry, looked up): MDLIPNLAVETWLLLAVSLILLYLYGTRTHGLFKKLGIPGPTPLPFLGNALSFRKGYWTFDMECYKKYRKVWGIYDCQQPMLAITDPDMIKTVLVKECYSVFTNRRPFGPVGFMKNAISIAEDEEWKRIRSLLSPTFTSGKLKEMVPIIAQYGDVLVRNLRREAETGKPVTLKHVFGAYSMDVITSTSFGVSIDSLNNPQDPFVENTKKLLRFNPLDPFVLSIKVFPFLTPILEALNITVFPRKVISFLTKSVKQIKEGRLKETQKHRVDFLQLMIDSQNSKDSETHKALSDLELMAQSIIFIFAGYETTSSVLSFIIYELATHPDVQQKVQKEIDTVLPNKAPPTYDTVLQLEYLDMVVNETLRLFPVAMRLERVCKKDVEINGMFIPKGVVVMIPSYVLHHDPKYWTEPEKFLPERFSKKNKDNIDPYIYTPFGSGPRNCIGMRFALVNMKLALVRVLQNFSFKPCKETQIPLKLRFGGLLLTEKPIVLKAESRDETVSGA
# Chain of Cytochrome P450 3A4 (Homo sapiens) (P08684 whole entry, looked up): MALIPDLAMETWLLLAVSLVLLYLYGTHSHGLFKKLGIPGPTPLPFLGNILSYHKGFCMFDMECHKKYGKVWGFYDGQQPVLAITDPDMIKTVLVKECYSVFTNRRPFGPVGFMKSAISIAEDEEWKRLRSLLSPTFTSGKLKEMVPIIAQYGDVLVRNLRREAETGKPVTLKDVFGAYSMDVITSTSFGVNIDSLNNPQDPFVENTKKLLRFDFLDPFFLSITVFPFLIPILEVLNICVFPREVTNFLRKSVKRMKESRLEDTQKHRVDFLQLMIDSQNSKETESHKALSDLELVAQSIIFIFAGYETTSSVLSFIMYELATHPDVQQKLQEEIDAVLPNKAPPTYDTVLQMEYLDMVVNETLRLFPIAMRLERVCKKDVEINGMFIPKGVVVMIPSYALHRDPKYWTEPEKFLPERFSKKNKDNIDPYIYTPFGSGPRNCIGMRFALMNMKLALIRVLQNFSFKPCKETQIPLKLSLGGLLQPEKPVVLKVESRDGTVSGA
smiles,measurement,setting,value
CCOC(=O)C(C)Oc1ccc(Oc2cnc3cc(Cl)ccc3n2)cc1 (stereo not given),outcome,[1],inactive
same,AC50,[2],19.2 µM (active)
same,outcome,[3],inactive
same,outcome,[4],inactive
same,AC50,[5],1.24 µM (active)
same,outcome,CYP2C8 (gene 1558),inactive
same,outcome,CYP2C9 (gene 1559),inactive
same,AC50,CYP2E1 (gene 1571),20 µM (active)
same,AC50,CYP4A11 (gene 1579),43 µM (active)
same,outcome,[6],inactive
same,outcome,[7],inactive
same,outcome,[8],inactive
same,outcome,[9],inactive
same,AC50,[10],0.571 µM (active)
same,AC50,CYP3A5 (gene 1577),0.628 µM (active)
same,AC50,[11],0.388 µM (active)
same,AC50,[12],43 µM (active)
same,AC50,[13],9.27 µM (active)
same,AC50,[14],15 µM (active)
CCNc1nc(N)nc(Cl)n1,outcome,[1],inactive
same,outcome,[2],inactive
same,AC50,[4],6.87 µM (active)
same,outcome,CYP2C8 (gene 1558),inactive
same,outcome,CYP2C9 (gene 1559),inactive
same,AC50,CYP2E1 (gene 1571),50 µM (active)
same,outcome,CYP4A11 (gene 1579),inactive
same,AC50,[6],3.18 µM (active)
same,outcome,[15],inactive
same,outcome,[7],inactive
same,outcome,[8],inactive
same,outcome,[9],inactive
same,AC50,[10],9.92 µM (active)
same,outcome,CYP3A5 (gene 1577),inactive
same,outcome,[11],inactive
same,outcome,[12],inactive
same,outcome,[13],inactive
same,outcome,[14],inactive
C#C[C@]1(O)CC[C@H]2[C@@H]3CCC4=CC(=O)CC[C@@H]4[C@H]3CC[C@@]21CC,outcome,[1],inactive
same,outcome,[2],inactive
same,outcome,[4],inactive
same,AC50,[5],5.47 µM (active)
same,outcome,CYP2C8 (gene 1558),inactive
same,outcome,CYP2C9 (gene 1559),inactive
same,AC50,CYP2E1 (gene 1571),0.00149 µM (active)
same,AC50,CYP4A11 (gene 1579),0.0276 µM (active)
same,outcome,[6],inactive
same,outcome,[7],inactive
same,outcome,[8],inactive
same,outcome,[9],inactive
same,outcome,CYP3A5 (gene 1577),inactive
same,AC50,[11],0.713 µM (active)
same,outcome,[12],inactive
same,AC50,[13],0.056 µM (active)
same,outcome,[14],inactive
CCCN(CCC)c1c([N+](=O)[O-])cc(C(F)(F)F)c(N)c1[N+](=O)[O-],outcome,[1],inactive
same,outcome,[2],inactive
same,outcome,[3],inactive
same,AC50,[4],3.15 µM (active)
same,outcome,CYP2C8 (gene 1558),inactive
same,outcome,CYP2C9 (gene 1559),inactive
same,AC50,CYP2E1 (gene 1571),16.2 µM (active)
same,AC50,CYP4A11 (gene 1579),28.9 µM (active)
same,AC50,[6],7.3 µM (active)
same,AC50,[7],21.2 µM (active)
same,outcome,[8],inactive
same,outcome,[9],inactive
same,outcome,[10],inactive
same,outcome,CYP3A5 (gene 1577),inactive
same,AC50,[11],24.9 µM (active)
same,AC50,[12],22 µM (active)
same,AC50,[13],36.6 µM (active)
same,outcome,[14],inactive
CSC(=O)c1cccc2nnsc12,outcome,[1],inactive
same,outcome,[2],inactive
same,outcome,[4],inactive
same,outcome,[5],inactive
same,outcome,CYP2C8 (gene 1558),inactive
same,outcome,CYP2C9 (gene 1559),inactive
same,outcome,CYP2E1 (gene 1571),inactive
same,outcome,CYP4A11 (gene 1579),inactive
same,outcome,[6],inactive
same,outcome,[7],inactive
same,outcome,[8],inactive
same,outcome,[9],inactive
same,outcome,[10],inactive
same,outcome,CYP3A5 (gene 1577),inactive
same,outcome,[11],inactive
same,outcome,[12],inactive
same,outcome,[13],inactive
same,outcome,[14],inactive
